GLP-1R agonist: activates the human GLP-1 receptor. Potency, µM (series often up to 45.6 µM), for the others: top-dose activation, hits mostly activators. HEK293 GLP-1R CRE-luciferase, luminescence, 4-6 h; cells express a hypersensitive GLP-1R form. AID 624172. P43220. 380,000 tested, 0.007% active; also: % of control where 0% means no effect
Target sequence (P43220 whole entry, looked up): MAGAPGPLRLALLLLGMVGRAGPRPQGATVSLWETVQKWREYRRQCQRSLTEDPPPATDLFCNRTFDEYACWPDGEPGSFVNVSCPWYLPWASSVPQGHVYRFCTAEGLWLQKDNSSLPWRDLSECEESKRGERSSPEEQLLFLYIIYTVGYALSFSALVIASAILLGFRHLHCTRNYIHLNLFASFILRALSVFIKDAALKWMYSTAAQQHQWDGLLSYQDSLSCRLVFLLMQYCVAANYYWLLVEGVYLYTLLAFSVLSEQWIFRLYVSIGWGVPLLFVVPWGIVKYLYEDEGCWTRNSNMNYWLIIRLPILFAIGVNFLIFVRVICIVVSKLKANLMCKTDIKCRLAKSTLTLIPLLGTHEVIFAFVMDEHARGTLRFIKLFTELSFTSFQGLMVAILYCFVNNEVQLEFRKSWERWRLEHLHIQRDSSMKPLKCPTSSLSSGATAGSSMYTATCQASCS
GLP-1R inv ag: acts as inverse agonist at human GLP-1 receptor | HEK293 GLP-1R CRE-luciferase, luminescence, 24 h; GLP-1R form is constitutively active | P43220 | Potency, µM (doses to about 38.3 µM), for the others: top-dose activity change, negative = inhibition, actives largely listed as inhibitors | AID 624417 | 410,000 tested, 1.6% active; also: % is scaled to controls: 0 for no effect and ±100 for the full control effect; nearly all actives have a fitted effect of over 55% in size
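Seeding at 200 cells/uL, 12 h culture, 24 hr compound treatment, then luciferase reagent and a luminescence read; cells are HEK293 stably expressing a constitutively active GLP-1R plus cAMP-responsive luciferase.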
ClpP mod: qHTS Assay for Activators of ClpP; ATP-dependent Clp protease proteolytic subunit (Bacillus subtilis (strain 168)), P80244; purified B. subtilis ClpP, FRET peptide cleavage, 20 min; Potency, µM (titrated, usually from 57.5 µM), for inactives: at the highest dose activity change, negative = active; 340,000 tested, 1.9% active; AID 651965, 2013; active = well fitted falling curve with a large enough effect; inconclusive = small, poorly fitted or top-dose-only effect; inactive = no such curve, though single readings can be large or run the other way; also: the source files actives as falling curves though it sought activators and does not explain the sign; nearly all actives have a fitted effect of over 65% in size
Target sequence (P80244 whole entry, looked up): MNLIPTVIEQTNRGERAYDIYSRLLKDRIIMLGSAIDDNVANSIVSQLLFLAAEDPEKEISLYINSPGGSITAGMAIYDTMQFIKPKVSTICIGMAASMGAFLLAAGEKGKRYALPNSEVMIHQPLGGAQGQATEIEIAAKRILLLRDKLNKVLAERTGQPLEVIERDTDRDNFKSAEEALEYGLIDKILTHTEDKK
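ClpP 10 microg/mL final, pH 8 Tris/KCl buffer with BSA, glycerol, Tween-20; compound pinned in; FRET-FV substrate; RT 20 min; Ex320/Em430; ΔFRET vs ADEP 5.8 microM, DMSO, no enzyme.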
GLP1R cytotox: cytotoxic in the GLP-1 receptor inverse agonist counter-screen. HEK293 cAMP-luciferase reporter cells, luminescence, 24 h. Potency, µM (series often up to 38.3 µM), without a hit: at the highest dose activity change, negative = inhibition, most hits filed as inhibitors. 410,000 tested, 0.13% active. AID 624418;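 also: loss of luciferase light is scored as toxicity; % is scaled to controls: 0 for no effect and ±100 for the full control effect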
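Here, cytotoxicity is scored as loss of luminescence. The MLSMR collection was tested on cells seeded in medium containing 10% Nu serum, with a 24 hr compound exposure preceded by 12 hours of culture.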
* hit, by the source's call; ? = inconclusive; · = no result given. Shown are actives, neighbours in structure and some others; about 3.2% of the full set was active somewhere. Unless noted, calls follow the shape of the dose curve; as a rule, active = well fitted curve in the direction sought with a large enough effect; inconclusive = small, poorly fitted or top-dose-only effect, or another doubt; inactive = no such curve, though single readings can be large; an effect the other way counts as inactive or inconclusive. Potency is read from the fitted curve at half-maximal effect.

SMILES	GLP-1R agonist	GLP-1R inv ag	ClpP mod	GLP1R cytotox
CC(C)[C@H](NC(=O)OC(C)(C)C)c1cc(C(=O)NCCc2c[nH]c3ccccc23)c(N)s1	·	-23%	1%	-2%
O=C(NC1CCS(=O)(=O)C1)c1ccc(-c2ccc(Br)cc2)o1 (centres undefined)	0%	4%	16µM*	-15%
Cc1oc2ncnc(N3CCCCC3)c2c1C(=O)NCC1CCN(Cc2ccc(F)cc2)CC1	·	?	2%	-8%
Nc1nc(Sc2ccc([N+](=O)[O-])c3nonc23)c2[nH]cnc2n1	7%	?	-1%	8.9µM*
CS(=O)(=O)c1cccc(C(=O)Nc2nnc(C3=COCCO3)o2)c1	-4%	3%	10µM*	17%
O=C(OCC(=O)N1CCOCC1)c1ccc2ccccc2c1O	2%	4%	28µM*	7%
Cc1ccc(S(=O)(=O)N(CC(=O)NCCSCc2ccco2)c2cc(C)ccc2C)cc1	0%	11µM*	2%	2%
CCN(CC)C(=O)CSc1nc2ncc(Br)cc2[nH]1	0%	13%	-3%	2%
N#CC1=C(N)Oc2n[nH]c(-c3cccs3)c2C1c1ccoc1 (centres undefined)	0%	10%	28µM*	10%
CCOc1ccccc1NC(=O)C(CC(C)C)NS(=O)(=O)c1ccc2c(c1)oc(=O)n2C (centres undefined)	·	10%	-3%	2%
FC(F)(F)COc1ccc(-c2nnc(SCc3ccccc3)o2)cn1	-3%	11%	18µM*	3%
Nc1ccc(-c2nc3ccccc3[nH]2)cc1	7%	-3%	5%	0%
Brc1ccc(-c2nnc(-c3ccccc3)c(N3CCSCC3)n2)cc1	-27%	8.9µM*	2%	3%
CC(NC(=O)Nc1ccccc1C(F)(F)F)c1c(-n2cccc2)sc2c1CCCC2 (centres undefined)	·	?	0%	7%
CCCN1CCN(CCCNC(=O)c2ccc3c(Cl)c4c(nc3c2)CCCC4)CC1	11%	5µM*	-1%	?
Cc1[nH]n2c(=O)cc(C(C)C)nc2c1-c1ccccc1	-2%	-21%	?	-17%
O=C(CSc1nnnn1-c1ccccc1)Nc1ccc(N2CCOCC2)c(Cl)c1	4%	-9%	-1%	-9%
Cc1ccccc1NC(=O)c1cc(S(=O)(=O)c2ccccc2)ccc1Cl	1%	?	-2%	9%
Cc1oc2c(CN3CCCCC3)c(O)ccc2c(=O)c1-c1ccc(Br)cc1	6%	-13%	·	2%
Cc1cccc(NC(=O)CN(CC2CCCO2)C(=O)c2ccc(S(C)(=O)=O)cc2)c1C (centres undefined)	-3%	13%	25µM*	-4%
CN(C(=O)COc1ncnc2ccc(Br)cc12)C1CCCCC1	-7%	1%	0%	-14%
COc1ccc(CCNC(=O)c2cnc3sc(N4CCCC4)nn3c2=O)cc1OC	·	5%	11µM*	-4%
CCCCn1c(N)c(N(CCC(C)C)C(=O)CC2CCCCC2)c(=O)[nH]c1=O	0%	7%	2%	-5%
CCOc1ccc(CC(=O)Nc2c(C(=O)c3ccc(C)cc3)oc3ccccc23)cc1OCC	2%	8%	-4%	2%
CCc1ccc(NC(=O)CC(c2ccc(C)cc2)N2Cc3ccccc3C2=O)cc1 (centres undefined)	-6%	17%	2%	1%
SMILES	GLP-1R agonist	GLP-1R inv ag	ClpP mod	GLP1R cytotox
CCOC(=O)c1c(NC(=O)c2ccccc2N(C)S(=O)(=O)c2ccccc2)sc2c1CCCC2	-1%	?	13µM*	3%
CC1=C(c2ccc(F)cc2)S(=O)(=O)N=C1N1CCC(C(=O)NCCc2ccco2)CC1	·	5%	-2%	-10%
Cc1cc(C)c(S(=O)(=O)NC2CC(C)(C)NC(C)(C)C2)cc1Br	-1%	11µM*	1%	-10%
CCOC(=O)N1CCc2c(sc3c2c(=O)n(-c2ccc(F)cc2)c(=O)n3CC(=O)c2ccc(Cl)cc2)C1	·	-14%	-6%	-9%
COc1ccccc1NC(=O)CC(c1ccc(OC(C)C)cc1)c1ccccc1OC (centres undefined)	-2%	11µM*	3%	5%
Cc1sc2ncnc(N3CCC(C(=O)Nc4cc(Cl)ccc4Cl)CC3)c2c1C	-4%	10µM*	-5%	-17%
Cc1coc2c(C)c3oc(=O)c(CC(=O)NCc4ccccc4)c(C)c3cc12	·	5%	?	2%
CCn1ncc(Br)c1C(=O)Nc1ccn(C23CC4CC(CC(C4)C2)C3)n1	15%	7.9µM*	0%	8%
COc1ccccc1Nc1nc2ccc(C)cc2cc1C#N	1%	8%	25µM*	-4%
COc1ccc(-c2cc(C(F)F)n3ncc(C(=O)N4CCSCC4)c3n2)cc1	10%	?	-27%	98%
CCC(=O)N1CCc2cc(Br)cc(S(=O)(=O)NCCc3cccc(C)c3)c21	·	-16%	-2%	1%
COc1ccc2oc(C(=O)OCC(=O)NC3CCCC3)c(C)c2c1	13%	-33%	4%	-4%
Cc1cc(C)c(NC(=O)Nc2sc3nc4n(c(=O)c3c2C)CCC(C)CC4)c(C)c1 (centres undefined)	·	-5%	-4%	8%
Cc1cc(C)cc(Oc2nc(-c3ccccc3)cc(C)c2S(C)(=O)=O)c1	3%	4.5µM*	?	-10%
COc1ccccc1C(=O)N(c1ccc(C)cc1)S(=O)(=O)c1ccc(Cl)cc1	·	?	0%	-23%
Cc1cc2c(cc1S(=O)(=O)N1CCC(C(N)=O)CC1)OCC(=O)N2	·	10%	-2%	-1%
CC(NCc1ccc(-c2ccccc2)cc1)C(O)c1ccccc1 (centres undefined)	-5%	7.9µM*	-1%	?
COc1ccc(-c2nc(C)c(CCNC(=O)c3cccs3)s2)cc1	5%	-13%	4%	-16%
Cc1cc(C)cc(NC(=O)C2CCN(S(=O)(=O)c3ccc4c(c3)oc(=O)n4C)CC2)c1	0%	4%	-15%	-5%
C=CC(=O)N1C/C(=C/c2ccc(Cl)cc2)C(=O)/C(=C\c2ccc(Cl)cc2)C1	-2%	?	6%	3.2µM*
CC(=O)c1cccc(NC(=S)NC2CCCCC2)c1	1%	27%	14µM*	-4%
Cc1ccc(Cl)cc1NC(=O)Cn1c(=O)n(CCC(=O)NCc2ccc3c(c2)OCO3)c(=O)c2sccc21	·	8%	-1%	-7%
Cc1cc(OCC(=O)N(Cc2ccco2)C2CCS(=O)(=O)C2)cc(C)c1Cl (centres undefined)	4%	?	28µM*	-21%
CC(Oc1ccc(F)cc1)c1ccnc2nc(/N=C/N(C)C)nn12 (centres undefined)	16%	12%	·	7%
COc1ccc(OC)c(CCNC(=O)c2ccc3c(c2)N(Cc2ccc(C)cc2)CCS3)c1	·	?	5%	-5%
O=C(Cc1ccccc1)NNC(=O)C1CCCC1	-7%	-13%	0%	1%
COc1ccc2nc(SCC(=O)NC3CCCc4ccccc43)[nH]c2c1 (centres undefined)	-1%	?	-1%	-14%
COc1cc(C)c(S(=O)(=O)NC2CC(C)(C)NC(C)(C)C2)cc1C	2%	?	-2%	-7%
NCCCN(Cc1ccc(Cl)c(Cl)c1)c1ccc(Br)cn1	·	·	-4%	·
Cc1c(NC(=O)c2cccc3c(Cl)cccc23)cccc1-c1nc2ccccc2o1	·	26%	-5%	2%

Screening results from PubChem BioAssay.
